Out of some 2,300 compounds screened, about 1,500 (65%) were called active. So high a share suggests a set chosen from earlier hits. The list shows a part of the results. Results with a measured potency or affinity are listed apart. Values without a mark were called inactive. No rule for the calls is given here.
experiment: replicating M. tuberculosis growth inhibition, dose response, non-replicating M. tuberculosis project, H37Rv (AID 492952); settings: series mostly up to 50 µM; inhibition: at the top concentration;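 also: Mycobacterium tuberculosis grown in culture; growth inhibition read after a week of incubation; 0% = bacteria alone untreated and 100% = bacteria with high antibiotic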

Structure (SMILES)	inhibition [%]
CCCOC(=O)c1cc(-c2ccc(C=O)o2)ccc1Cl	5.73
O=C(COC(=O)CC12CC3CC(CC(C3)C1)C2)Nc1cccnc1Cl	6.83
O=C(NNC(=O)C12CC3CC(CC(C3)C1)C2)c1cnccn1	8.93
O=C(NC(=S)Nn1cnc2c(cnn2-c2ccccc2)c1=O)c1ccccc1	0.77
CCC(C)c1ccc(O)c(/C=N/O)c1 (configuration not stated)	5.4
CSc1ccccc1C(=O)NCc1ccc(S(N)(=O)=O)cc1	12.7
O=C(CCC1CCCCC1)NCc1ccc(F)cc1	-2.73
CCOc1cccc2cc(C(=O)NCc3ccccc3)c(=N)oc12	6.68
C/C(=N\NC(=O)c1ccc(CN2CCc3ccccc3C2)cc1)c1ccccc1O	0.55
O=C(Cc1ccc(F)cc1)Nc1ccc(Cl)cn1	-0.35
O=C(c1ccco1)N1CCN(c2ccc(F)cc2)CC1	4.57
CC(=O)N1CCC(=NNC(=O)c2cccs2)CC1	2.67
O=C(NCCC1CCCC1)c1cccs1	-4.94
N/C(=N\OC(=O)CC1CCCCC1)c1ccncc1	1.58
O=C(COC(=O)CC1CCCC1)Nc1ccc(OC(F)F)cc1	-0.34
O=C(COC(=O)C1CCCCC1)Nc1ccccc1OC(F)F	-25.5
Cc1ccc(CO/N=C/c2c(O)cc(C)oc2=O)cc1	2.02
Cc1ccc(CCC(=O)Nc2ccccc2F)s1	18.7
O=C(Nc1ccccc1F)c1ccc(Br)o1	-3.44
NC(=O)C1CCN(C2CC(=O)NC2=O)CC1 (configuration not stated)	-5.72
COc1ccc(OCCSc2nnc(Cc3cccc4ccccc34)n2N)cc1	-6.56
N/C(=N\OC(=O)c1cccs1)c1ccccc1	2.45
CC1(C)CC(=O)C(C2NCCc3ccccc32)=C(O)C1 (configuration not stated)	4.03
Cc1cc(C(=O)NNc2cc(Cl)ccc2Cl)no1	7.55
O=C(Nc1ccccc1F)c1ccc(CSc2ccccc2)o1	-1.3

Structure (SMILES)	inhibition [%]
CCCc1cc(C(=O)Nc2cccc(C(C)=O)c2)no1	-0.8
CCCC(=O)N1CCC(Cc2ccccc2)CC1	-6.45
C[C@@H]1CN=C2N(CCNC(=O)CCC3CCCCC3)[C@H](Cc3ccc(O)cc3)CN21	6.51
O=C(CN1CCC(Cc2ccccc2)CC1)NC(=O)NC1CCCCC1	7.51
CC(C)[C@H]1CN=C2N(C[C@H](C)NC(=O)CCC3CCCCC3)[C@H](Cc3ccc(O)cc3)CN21	0.35
COc1cc(C=O)ccc1OCCCCOc1ccccc1[N+](=O)[O-]	-2.84
CCc1ccc(C2=C/C(=C/c3cccnc3)C(=O)O2)cc1	1.91
C/C(=N\Nc1ccc(Cl)cc1)c1c(O)cc(C)oc1=O	-6.6
CN(C)c1ccc(NC(=O)COC(=O)c2cc(Cl)ccc2[N+](=O)[O-])cc1	16.4
O=C(Nc1ccc(Cl)cn1)C1COc2ccccc2O1 (configuration not stated)	-9.66
CC(C)NC(=O)C1COc2ccccc2O1 (configuration not stated)	5.57
O=C(Nc1ccc([N+](=O)[O-])cc1)C1COc2ccccc2O1 (configuration not stated)	-1.93
O=C(Nc1cccc([N+](=O)[O-])c1)C1COc2ccccc2O1 (configuration not stated)	-1.31
Cn1cccc1/C=N\NC(=O)C1COc2ccccc2O1 (configuration not stated)	2.74
O=C(Nc1cccc(Cl)c1)C1COc2ccccc2O1 (configuration not stated)	5.4
COc1ccc2c([N+](=O)[O-])c(N3CCCC3)[nH]c2c1	11.5
COC(=O)c1cccc(NC(=O)COc2cccc([N+](=O)[O-])c2)c1	3.64
COc1ccc(NC(=O)COc2ccccc2)cc1Cl	20
CN(C)S(=O)(=O)Oc1ccc(C(=O)Nc2cccc(C(F)(F)F)c2)cc1	0.37
C=C(C)C1Cc2cc3ccc(=O)oc3cc2O1 (configuration not stated)	-6.72
COCCNC(=O)CC(=O)N/N=C/c1cccc(C(=O)OC)c1	-0.54
O=C(CCc1c[nH]c2ccccc12)Nc1ncccc1O	4.85
O=C(COC(=O)CCC(=O)c1ccc(F)cc1)Nc1ccccc1	-0.44
COc1cccc(NC(=O)COC(=O)Cc2ccc(Br)cc2)c1	6.93
CC(=O)c1ccc(NC(=O)C(Cc2ccccc2)n2cccc2)cc1 (configuration not stated)	1.69

Structure (SMILES)	inhibition [%]
Cc1cc(C(=O)NNc2ccc(Cl)cc2)no1	4.74
COc1ccc(NC(=O)c2cc([N+](=O)[O-])ccc2O)cc1	25.4
Cc1ccc(CSCCNC(=O)c2cccc([N+](=O)[O-])c2)cc1	26
COc1ccc([C@@]2(O)c3c(ccc(CC=C(C)C)c3O)NC(=O)[C@@H]2OC)cc1	-7.91
CN1/C(=C\C=N\NC(=O)c2cccnc2)C(C)(C)c2ccccc21	17.1
C/C(CC(=O)Nc1ccc(C)c(Cl)c1)=N\NC(=O)c1ccco1	1.14
CCc1cccc(OCCCn2ccnc2)c1	2.96
O=Cc1ccc(OC2OCCOC2Oc2ccc(C=O)cc2)cc1 (configuration not stated)	0.69
CC1=NN(C(=O)c2cc(C)nn2C)C(O)(C(F)(F)F)C1 (configuration not stated)	-3.55
CC1=NN(C(=O)c2ccc(Cn3nc(C)c(Br)c3C)cc2)C(O)(C(F)(F)F)C1 (configuration not stated)	-4.33
CC1=NN(C(=O)c2ccoc2C)C(O)(C(F)(F)F)C1 (configuration not stated)	5.07
O=C(c1ccccc1[N+](=O)[O-])N1N=C(c2ccccc2)CC1(O)C(F)(F)F (configuration not stated)	-1.38
Cc1cc(C)cc(NC(=O)COC(=O)CC2CCCC2)c1	6.23
O=C(CC1CCCCC1)NCc1ccccc1	-2.3
Cc1cc(Cl)ccc1NNC(=O)c1cccs1	28
CCN1CCN(Cc2cc(C(C)(C)C)c(O)c(C(C)(C)C)c2)CC1	-3.19
COc1cc(CNCCNC(=O)c2nonc2N)ccc1OCc1ccc(Cl)cc1	18.4
O=C(NNc1ccc([N+](=O)[O-])cc1)C1CC1c1ccccc1 (configuration not stated)	21.1
Cc1cccc(OCC(O)Cn2c(=N)n(Cc3ccccc3)c3ccccc32)c1 (configuration not stated)	10.8
CCOc1ccc(Cn2c(=O)oc3ccccc32)cc1	4
Cc1ccc(C(=O)N2N=C(CC(C)C)CC2(O)C(F)(F)F)o1 (configuration not stated)	4.03
O=C(C/C=N\OCc1ccc([N+](=O)[O-])cc1)Nc1ccc(Br)cc1	17.8
CCSc1nsc(NC(=O)Nc2ccc(F)cc2F)n1	5.85
C=CCc1ccc2oc(C(=O)OCC)cc(=O)c2c1O	7.41
CCC1(O)CC(c2ccccc2)=NN1C(=O)c1ccccc1F (configuration not stated)	6.6

Structure (SMILES)	inhibition [%]
COc1ccc(/C=N/NC(=O)C(=O)NCc2cccnc2)cc1OC	-6.15
O=Cc1ccnc(-c2ccc(OC(=O)c3ccco3)cc2)n1	1.13
COc1cc(/C=N/Nc2ccc(Cl)c(C(=O)O)c2)ccc1OC(=O)c1cccs1	5.49
Cn1c(SCCOc2cccc(Cl)c2)nnc1-c1ccncc1	-0.26
Cc1ccc(S(=O)(=O)NCC(=O)OCCOc2cccc(Cl)c2)cc1	7.77
CN(CCS(=O)(=O)c1ccc(Cl)cc1)Cc1cccnc1	1.79
Cc1ccc(NC(=O)CCSc2nnc(-c3ccco3)o2)cc1	-17.6
CCCn1nnnc1NCc1ccc(CC)cc1	5.44
CCCn1nnnc1NC(=O)COc1ccc(Br)cc1	4.6
CCCn1nnnc1NCc1ccc(C(C)C)cc1	2.16
Cc1ccc(-c2nnc(NC3CCCC3)s2)cc1	9.87
Oc1c(Br)cc(Br)cc1/C=N/c1nccs1	1.77
Cc1cccc(NC(=O)c2n[nH]c([N+](=O)[O-])c2Br)c1C	6.95
O=C(NCc1ccc(F)cc1)c1ccc(Br)o1	-8.86
Cc1cccc(NCc2nnc(-c3ccccc3)o2)c1C	6.77
C=C[C@]1(C)C=C2CCC3[C@](C)(CCC[C@@]3(C)C(=O)O)C2CC1 (some centres not stated)	11.8
O=C(Nc1ccccc1N1CCN(C(=O)c2ccc(Cl)cc2)CC1)c1ccc([N+](=O)[O-])o1	9.94
CCn1nnc(NC(=O)c2ccc([N+](=O)[O-])o2)n1	7.33
O=C(c1ccc(Br)o1)N1CCC(Cc2ccccc2)CC1	8.42
CC1CCN(C(=O)C2COc3ccccc3O2)CC1 (configuration not stated)	-4.97
O=C1NC2(CCC3(CC2)OCCO3)NN1c1ccc(Cl)cc1	-1.65
O=C(COC(=O)Cc1ccc(Br)cc1)Nc1ccc(N2CCOCC2)cc1	3.83
O=C(NC1=NCCS1)c1ccc(-c2ccc(Cl)cc2)o1	17.6
NC(=O)c1ccc(-c2ccc(Br)cc2)o1	17.1
Cc1c(NC(=O)c2coc(=O)c(Br)c2)c(=O)n(-c2ccccc2)n1C	-3.48

Structure (SMILES)	inhibition [%]
COc1ccc(N=N/C(=C\O)C(=O)c2cccs2)cc1	-1.77
CC(CCc1ccccc1)NC(=O)COC(=O)c1cccs1 (configuration not stated)	7.79
COc1ccc(C(=O)COC(=O)CCC(=O)c2cccs2)cc1	7.37
CC(C)(NO)/C(=N\O)c1ccccc1	-0.87
CCC1CCc2sc(C(=O)NCC3CCCO3)cc2C1 (configuration not stated)	-2.23
CCc1cc(C(c2ccncc2)N2CCN(C)CC2)c(NC(=O)c2ccccc2)s1 (configuration not stated)	-2.97
CC(C)(C)c1ccc(C(=O)N2CCCC2)s1	1.22
COc1ccccc1N1CCN(C(=O)CCn2c(=O)[nH]c3ccsc3c2=O)CC1	4.43
CC(=O)Oc1ccc(N(C(C)=O)S(=O)(=O)c2cccs2)c2ccccc12	0.62
COc1cccc(OCC(=O)NNC(=O)c2cccs2)c1	-1.49
COc1ccc(-c2nc(C=O)cs2)cc1	24.4
COc1ccc(-c2cc(O)cc(O)c2)cc1	0.3
CCc1ccc(C(C)NC(=O)C2CCCO2)cc1 (configuration not stated)	-2.83
Cc1ccc2cc(/C=N/NC(=O)[C@H](C)NC(=O)OC(C)(C)C)c(Cl)nc2c1	4.71
CCOc1ccc(NC(=O)CCc2ccc(C)o2)cc1	6.91
NC(N)=N/N=C/c1cccc([N+](=O)[O-])c1O	-3.2
Cc1cccc(NC(=O)CO/N=C/c2ccc3c(c2)OCO3)c1	18
COCC(=O)Nc1ccccc1NC(C)=O	-2.75
COc1ccc(C(=O)CCNc2ccc(F)cc2)cc1	-0.64
CCOC(=O)C(=CNNc1cccc(Cl)c1)C(=O)OCC	5.8
O=C(CN1CCN(c2ccccc2)CC1)Nc1nnc(-c2ccccc2)s1	1.95
CCc1nnc(NC(=O)CN2CCN(Cc3ccc(F)cc3)CC2)s1	-1.34

Reference: PubChem BioAssay AID492952 (Southern Research Specialized Biocontainment Screening …, 2010)
